Reference: PubChem BioAssay AID624351 (Southern Research Specialized Biocontainment Screening …, 2012)
Out of some 2,400 compounds screened, about 1,400 (58%) were called active. The set was probably picked from earlier hits. This is one part of the list. Unmarked numbers belong to inactive results.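 Rule for the calls: active = inhibition of 30% or more at any tested dose; inconclusive = primary hits over the limit that were never retested; inactive = the rest.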

assay: ADP Hunter readout inhibition without MgcRacGAP – biochemical, coupled enzyme counter-screen, artefact control for MgcRacGAP inhibitor project, dose response (AID 624351); conditions: fluorescence, no MgcRacGAP; series mostly up to 80 µM;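 note: signal is the ADP detection kit reading of free GDP without any GAP enzyme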;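 for inhibition: 0% = median positive control wells and 100% = median negative control wells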

SMILES | IC50 | inhibition
Nc1ccc2nc(-c3ccccc3)[nH]c2c1 | 31.9 µM (active) | 
CC1=NN(c2ccc(C(=O)O)cc2)C(=O)/C1=C\c1ccc(OC(=O)c2cccs2)cc1 | inactive | 
Oc1ccc(/C=N/N=C/c2ccc(O)cc2)cc1 | 84 µM (active) | 
Cc1nc(/N=C(\N)NC(=O)N2c3ccccc3Sc3ccccc32)nc2ccccc12 | inactive | 
COc1cc(/C=C/C(=O)OCC(=O)Nc2cc(S(=O)(=O)N3CCCCC3)ccc2C)ccc1O | 60.2 µM (active) | 
COc1cc(/C=N/n2c(-c3cc(C)[nH]n3)n[nH]c2=S)cc(OC)c1O | 55.6 µM (active) | 
COc1cc(C=C2CN(C)C(=O)C2=O)ccc1O | 25 µM (active) | 
CCn1c(/C=C/c2ccc(O)cc2)nc2ccccc2c1=O | 44.8 µM (active) | 
CN(C)c1cc2c3ccccc3n(C)c2cc1N | 13.4 µM (active) | 
COc1ccc2c(c1)c(C(=O)N/N=C/c1ccc(O)c(O)c1)c(C)n2C | 22 µM (active) | 
Cc1nc(S/C(=C\c2ccc(-c3ccc(C(=O)O)c(Cl)c3)o2)C(=O)O)n[nH]1 | inactive | 
CS/C(=N\S(=O)(=O)c1cccs1)NC(=O)CSc1nc2ccccc2s1 | inactive | 
COc1cc(/C=C/C(=O)OCC(=O)Nc2ccc(S(=O)(=O)N3CCCC3)cc2)ccc1O | 45.7 µM (active) | 
CCc1ccc2nc3sc(C(=O)O)cc3cc2c1 | inactive | 
Cc1cc(O)ccc1Nc1nc(-c2cccs2)cs1 | 44 µM (active) | 
Cc1ccc(NC(=O)CNCCCN2CCOCC2)cc1S(=O)(=O)N1CCCCC1 | inactive | 
O=C(N/N=C/c1sc2ccccc2c1O)c1cccc2ccccc12 | 60.6 µM (active) | 
COc1ccc(-c2cn[nH]c2-c2ccc(O)cc2O)cc1OC | 57.6 µM (active) | 
O=C(c1cccs1)N1CCN(Cc2ccncc2)CC1 | inactive | 
COc1ccc(N2CCN(C(=O)c3ccc(Br)o3)CC2)cc1 | inactive | 
COc1ccc(CN2CCN(CCSc3ccc(C)cc3)CC2)c(OC)c1OC | inactive | 
Cc1ccc(S(=O)(=O)/N=S(/c2ccccc2)C(C)C)cc1 (stereo not given) | inactive | 
COC(=O)/C(=C/Nc1ccc(O)cc1)[N+](=O)[O-] | 23.9 µM (active) | 
COc1cc(/C=C2\SC(=Nc3ccc(Cl)c(C(=O)O)c3)NC2=O)c(Br)c(Br)c1O | 37.5 µM (active) | 
CCOc1ccc(C2NC(=O)C(C#N)=C(S)N2c2ccc(C)cc2)cc1OC (stereo not given) | inactive | 

SMILES | IC50 | inhibition
CCOC(=O)Nc1ccc2c(c1)Nc1ccccc1S2 | 40.6 µM (active) | 
Nc1ccc(OCCc2ccccc2)cc1 | 37.5 µM (active) | 
Cc1cc(NCCCCCCCNc2cc(C)nc3cc([N+](=O)[O-])ccc23)c2ccc([N+](=O)[O-])cc2n1 | inactive | 
Cc1ccc(N2C(S)=C(C#N)C(=O)NC2c2ccco2)cc1 (stereo not given) | inactive | 
CCOc1ccc(CN2CCN(Cc3c[nH]c4ccccc34)CC2)cc1 | inactive | 
C=C(CN(C)C)C(=O)c1ccc(OC2OC(COC(C)=O)C(OC(C)=O)C(OC(C)=O)C2OC(C)=O)cc1 (stereo not given) | inactive | 
O=C(CCN1CCCCCC1)Nc1ccc2c(c1)OCCO2 | inactive | 
CCN1CCN(c2ccc(N=Cc3ccccc3O)cc2)CC1 | 24.5 µM (active) | 
COc1ccc(NC(=O)CNCc2cccs2)c(OC)c1 | inactive | 
Nc1cc(Br)c(N)c(Br)c1 | 10.6 µM (active) | 
Cc1cccc2c1c1ccc3c(c1n2C)C(=O)C=CC3=O | inactive | 
CCc1ccc(/C(C)=N/NC(=O)CNC(=O)/C=C/c2ccco2)cc1 | inactive | 
O=C(CNC1CC1)Nc1cc(C(F)(F)F)ccc1Cl | inactive | 
COc1ccc(C)cc1NC(=O)C(NCC(O)c1ccccc1)c1ccccc1 (stereo not given) | inactive | 
COc1cc(/C=C/C(=O)OC(C)C(=O)Nc2c(C)n(C)n(-c3ccccc3)c2=O)ccc1O (stereo not given) | 45.4 µM (active) | 
CCOC(=O)C1CCN(C2=NC(=O)/C(=C/c3ccc(O)cc3)S2)CC1 | 22.2 µM (active) | 
O=C(O)c1cccc(-n2sc3ccccc3c2=O)c1 | inactive | 
CCOC(=O)C1CCN(Cc2cn[nH]c2-c2ccccc2)CC1 | inactive | 
COc1ccccc1C(=O)N1CCN(Cc2cccnc2)CC1 | inactive | 
O=C(CNC(=O)C1COc2ccccc2O1)N/N=C/c1ccc(O)cc1O (stereo not given) | 66.8 µM (active) | 
CN(C1CCCCC1)S(=O)(=O)c1cccc2nsnc12 | inactive | 
CN(C)c1ncc(C2=C(Cl)C(=O)C(N3CCCC3)=C(Cl)C2=O)s1 |  | -12.5% [at 10 µM]
COc1cc(OC)c(OC)cc1/C=N/N(C)c1ccccc1 | 56.4 µM (active) | 
CC1(C)CC(=O)C(C=Nc2ccc(N)cc2)=C(O)C1 | 82.4 µM (active) | 
Oc1ccc(/C=N/NC(=S)NCC2CCCO2)cc1 (stereo not given) | 28.5 µM (active) | 
